Test results taken from PubChem BioAssay AID1259343 (VanderVen Lab, College of Veterinary Medicine, Cornell …, 2017).
About 2,900 (47%) of roughly 6,200 compounds were called active. So high a share suggests a set chosen from earlier hits. Some of the results follow. Unmarked numbers belong to inactive results. Rule as the data show it: active = inhibition above about 50%; inactive = the rest.

Assay: Mycobacterium tuberculosis growth inhibition, primary screen (AID 1259343)
Settings: inhibition: at 10 µM, active compounds read high; outcome: 10 uM

Structure (SMILES) | inhibition
CN(C)C(=O)CSc1nnc(-c2ccc(Br)cc2)o1 | 78.2% (active)
c1ccc(CCNCCCOc2cccc3ccccc23)cc1 | 58% (active)
NC(=S)NN=Cc1ccc(-c2nc3ccccc3s2)o1 | 67.3% (active)
CCCC(Nc1nc(-c2cccnc2)nc2c1cnn2C)c1cccs1 (stereo not given) | 27.3%
COc1cccc2c1CCCC2CCCN1CCN(C2CCCCC2)CC1 (stereo not given) | 98.3% (active)
CCN1CCN(Cc2ccc(-c3cc4c(N[C@H](C)c5ccccc5)ncnc4[nH]3)cc2)CC1 | 16.6%
CC(=O)c1ccc(C(=O)Nc2sc3c(c2-c2nc4ccccc4s2)CCN(C)C3)cc1 | 83.8% (active)
CCOc1ccc(-c2ccc(=O)n(Cc3ccc(F)cc3)n2)cc1 | 90.8% (active)
COc1ccc(C(=O)N2CCC(C(=O)Nc3cccc(-c4cccc(Cl)c4)c3)CC2)o1 | 70.5% (active)
O=C(NC12CC3CC(CC(C3)C1)C2)c1cncc(Br)c1 | 50.2% (active)
CCc1ccc(CCOc2ccc(CC3SC(=O)NC3=O)cc2)nc1 (stereo not given) | 38.2%
Cc1ncc(COc2ccc(-c3ccc(C#N)cc3)cc2)s1 | 43.5%
COc1cc(C(C)=O)ccc1Oc1cnccn1 | 3.02%
CC(C)c1nccc(-c2nccn2CC2(O)CCN(C)CC2)n1 | -4.81%
CC(C)c1nnc(SCc2cccnc2)c2c1cnn2-c1ccc(F)cc1 | 48%
COC(=O)Nc1ccc(OCc2nc(C)c(C)s2)cc1 | 2.64%
CC(C)c1nnc2sc(C3CCc4ccccc4C3)nn12 (stereo not given) | 43.3%
COc1ccc(NC(=O)CSc2cc(C)ccc2C)cc1Cl | 88.7% (active)
c1ccc2oc(N3CCN(Cc4ccc(C5CCCO5)s4)CC3)nc2c1 (stereo not given) | 90.8% (active)
CCCCCCNC(=O)n1cc(F)c(=O)[nH]c1=O | 97% (active)
CCOC(=O)c1nnc2n(c1=O)CCN2c1ccc(OC)cc1 | 31.9%
COc1ccc(NC(=O)c2ccsc2)cc1OC(F)F | 54.8% (active)

Structure (SMILES) | inhibition
CCCc1ccc(-c2ccc(NC(=O)C3COCCO3)cc2)cc1 (stereo not given) | 72.3% (active)
Cc1cc(=O)[nH]c(-n2nc(C3CC3)cc2NC(=O)c2ccco2)n1 | -24.5%
CN(Cc1ccc(C(N)=O)cc1)Cc1ccccc1Br | 17.4%
C=CS(=O)(=O)Oc1ccccc1 | 78.9% (active)
Brc1ccccc1C=Nc1ccc2c(c1)OCO2 | 94.3% (active)
CN=c1scc(-c2ccc(OC(F)F)cc2)n1N=Cc1cccc(O)c1O | 98.9% (active)
CC(=O)N[C@@H]1C[C@H](Cc2ccccc2)O[C@H](c2ccc(Cl)cc2)C1 | 61% (active)
O=c1c(Oc2ccccc2F)coc2cc(O)ccc12 | 11.6%
c1ccc2c(NCCNc3ncnc4ccccc34)cccc2c1 | 69.3% (active)
CC(C)CN1C(=O)C(=Cc2c(N3CCN(CCO)CC3)nc3ccccn3c2=O)SC1=S | 7.51%
COC(=O)c1ccc(C=Cc2ccc3cccc(O)c3n2)cc1 | 63.1% (active)
O=C(O)C1CCN(c2ncnc3cc(-c4ccc(F)cc4)sc23)CC1 | 14.5%
CC(C(=O)Nc1ccccc1Cl)N1CCCC1c1ccsc1 (stereo not given) | 3.58%
C=CCn1c(-c2cc3c(s2)CCC(CC)C3)n[nH]c1=S (stereo not given) | 3.05%
Cc1ccccc1C(c1ncccc1C)N(C)C(=O)C1CCN(CCCOc2ccc(F)cc2)CC1 (stereo not given) | 60.1% (active)
Cc1ccc(C#N)cc1NC(=O)c1ccc(C(F)(F)F)cc1 | -17.1%
O=C1COc2ccc(C3=NNC(=Nc4ccccc4Cl)SC3)cc2N1 | 11.7%
CCCCN1C(=O)C(=Cc2cccnc2)SC1=Nc1ccc(OC)cc1 | 87.8% (active)
CCCCN(C)C(=O)c1cc(-c2ccc(C)s2)[nH]n1 | 25.6%
CCCOC(=NCCCN(C)C)NC(=O)c1ccc(Cl)c(Cl)c1 | 43.6%
CC(C)c1cc(=O)[nH]c(-n2nc(-c3cccs3)cc2N)n1 | 1.53%
CC(C)CN(CCC(=O)O)c1nc(-c2ccccc2Cl)nc2ccccc12 | 37.1%

Structure (SMILES) | inhibition
O=[N+]([O-])c1ccc(NS(=O)(=O)Cc2ccccc2)cc1 | 73.9% (active)
CC1(C)OC(=O)C(=CNc2ccc3ccccc3c2)C(=O)O1 | 20.6%
CC[N+](CC)=c1ccc2nc3c(cc(N)c4ccccc43)oc-2c1 | 102% (active)
CCCC1C=CCN1C(=O)c1cc(COc2ccc(C(C)=O)cc2)on1 (stereo not given) | 75.2% (active)
Cc1nn(C)c(C)c1CCC(=O)Nc1ccc(C(C)(C)C#N)cc1 | 71% (active)
NC(=O)COc1ccc(C(=O)N2CCc3sccc3C2)cc1 | 67% (active)
CCc1nc2c(OCCOc3ccc(F)cc3)cccn2c1N(C)C(=O)c1ccccc1F | 45.2%
OC1(c2ccc(OCc3ccccc3)cc2)CCOCC1 | 30.5%
OC(COc1ccc(Cl)cc1)CSc1ccc(Br)cc1 (stereo not given) | -20.4%
c1csc(-c2nnc(CON=C3c4ccccc4-c4ccccc43)o2)c1 | 26.7%
CN(C(=O)Nc1nc2ccc(F)cc2s1)C1CCCc2ccccc21 (stereo not given) | 74.2% (active)
CCc1ccc(NC(=O)COc2ccc(Br)cn2)cc1 | -1.65%
CNC(=O)COc1ccc(Oc2ccc(C)cc2)cc1 | 25.8%
Nc1ccc(Oc2ccc(N)cc2)cc1 | -13.3%
O=c1[nH]nc(SCc2ccccc2)c(=S)[nH]1 | 85.6% (active)
CS(=O)(=O)N(c1ccccc1Cl)S(=O)(=O)c1ccc(Cl)c([N+](=O)[O-])c1 | 70.4% (active)
O=C(Cn1ccc(=O)[nH]c1=O)NNc1ccc(Cl)c(Cl)c1 | 97.2% (active)
CNC(=O)COc1ccc(-c2cccc(-n3cccn3)c2)cc1 | 54.7% (active)
O=[N+]([O-])c1ccc(N2CCCCC2)cc1 | 48.6%
Cc1csc2nc(CNc3ccc(NC(=O)C4CC4)cc3C(F)(F)F)cc(=O)n12 | 10.5%
COc1cccc(OCCN2CCN(c3ncnc4c3cnn4-c3ccccc3)CC2)c1 | 64% (active)
